# Assay results: PubChem BioAssay AID624296 (National Center for Advancing Translational Sciences (NCATS), 2012)
# In all, about 350,000 compounds went through this assay and about 9,900 (2.8%) were called active. Roughly 15% stayed inconclusive and do not appear here. The sample holds actives, similar compounds and a random draw of the others, so the mix is not that of the screen. A number with no mark means an inactive call. Calls follow the shape of the dose curve; as a rule, active = well fitted activation curve with a large enough effect; inconclusive = small, poorly fitted or top-dose-only effect; inactive = no such curve, though single readings can be large or run the other way.
# Assay: A quantitative high throughput screen for small molecules that induce DNA re-replication in MCF 10a normal breast cells. Also: nearly all actives have a fitted effect of over 50% in size. As to activity, positive = re-replication: % of control where 0% means no effect.
# Conditions: MCF 10A DNA re-replication, Hoechst nuclear intensity, 48 h; series mostly up to 46.1 µM; activity, positive = re-replication: at the top concentration
# Potency is read from the fitted curve at half-maximal effect.
Compound,"activity, positive = re-replication [%]",Potency
Cc1nnc(N/N=C/c2cccs2)[nH]c1=O,-2.78,
Cc1ccc(C(=O)CN2C(=O)NC3(CCOc4ccccc43)C2=O)s1 (stereo not given),-9.64,
COc1cccc2c1C(=O)c1c(O)c3c(c(O)c1C2=O)CC(O)(C(C)=NNC(=O)c1ccc(Cl)c(Cl)c1)CC3OC1CC(N)C(O)C(C)O1 (stereo not given),1.42,
Oc1cccc(CCc2ccccn2)c1,-3.55,
C[C@H](CO)N1C[C@H](C)[C@H](CN(C)CC2CC2)Oc2ccc(NC(=O)CCN3CCOCC3)cc2C1=O,0.189,
S=c1[nH]nc(-c2ccncc2)n1/N=C/c1ccccc1Cl,0.454,
COc1ccc(/C=N/NC(=O)c2cccc(C(F)(F)F)c2)cc1,-0.279,
Cc1ccc(-c2cc(=O)c3ccc(F)cc3[nH]2)cc1,17.8,
O=C(N[C@@H](Cc1ccccc1)C(=O)OCc1ccccc1)c1nc[nH]c1C(=O)N[C@@H](Cc1ccccc1)C(=O)OCc1ccccc1,16.7,
Cc1ccc(NC(=O)CCCNC(=O)c2ccc(Cl)cc2)cc1S(=O)(=O)N1CCCCC1,29.3,
Nc1nc(-c2sc3nc4c(cc3c2N)CCCC4)nc(N2CCOCC2)n1,,6.51 µM (active)
c1ccc(-c2c[nH]c(-c3ccccc3)c2)cc1,18.5,
O=C(/C=C/c1ccco1)NC(=S)Nc1ccccc1Br,,20.6 µM (active)
COc1ccc(-c2cc(-c3ccc(N)cc3)nc(N)c2C#N)cc1OC,,23.1 µM (active)
CCN(C(=O)COC(=O)CCOc1cccc(C)c1)c1c(N)n(Cc2ccccc2)c(=O)[nH]c1=O,0.756,
Cc1nn(Cc2ccc(Cl)cc2)c(Cl)c1/C=N/NC(=O)CNc1ccccc1F,,16.4 µM (active)
CC(=O)OCC1(O)CC23CCC4c5ccoc5CCC4(C)C2CCC1C3 (stereo not given),4.61,
Cc1noc(C)c1NC(=O)Nc1ccc2c(c1)C(=O)N([C@H](C)CO)C[C@H](C)[C@@H](CN(C)C(=O)Nc1ccccc1)O2,-0.387,
CCOC(=O)/C(C#N)=C/c1ccc(OCC(=O)Nc2ccccc2)c(OC)c1,10.1,
O=C(Nc1ccccc1N1CCCCC1)c1ccc2nccnc2c1,,20.6 µM (active)
c1ccc2c(c1)OC1OC2Oc2ccccc21,-3.33,
COc1ccc(C(C(O)C(=O)c2c[nH]c3ccccc23)N2CCN(c3ccccc3)CC2)cc1 (stereo not given),20.1,
Cn1c(C(=O)NCCc2ccsc2)cc2c(=O)n(C)c3ccccc3c21,4.88,
CCS(=O)(=O)C1=NSC2=NC(=O)/C(=C\c3ccc(OS(=O)(=O)c4ccccc4)cc3)C(=N)N21,-5.59,
O=C(CN1CCC(O)(c2ccccc2)CC1)Nc1ccc2c(c1)OCCO2,-3.64,

Compound,"activity, positive = re-replication [%]",Potency
CCCC(=O)Nc1ccc(C(=O)N/N=C/c2ccc[nH]2)cc1,,16.4 µM (active)
Cc1ccc2cc(/C=N/NC(=O)[C@@H]3CCCN3)c(Cl)nc2c1,5.15,
Cc1cc(NC(=O)COc2ccccc2C#N)no1,-3.52,
COc1ccc(Nc2cc(C)nc(-n3nc(C)cc3C)n2)cc1,,2.06 µM (active)
Cc1ccc(CNC(=O)COc2ccc(S(=O)(=O)NC(C)C)cc2)cc1,6.62,
COc1ccc(S(=O)(=O)N2CCOCC2)cc1NC(=O)Cc1coc2cc(C)ccc12,2.37,
CC(C)c1nc2ccc(C(=O)O)cc2[nH]1,,11.6 µM (active)
Cc1ccc(CSc2ccc(S(=O)(=O)N3CCCCC3)cn2)cc1,14,
COc1ccc(-c2nc(CS(=O)CC(=O)NCc3ccccn3)c(C)o2)cc1 (stereo not given),-0.718,
COc1ccc(C2(C#N)CCC(C(=O)O)CC2)cc1OC1CCCC1 (stereo not given),22.2,
Cc1ccccc1NC(=O)CNc1ccccc1N1CCCCC1,27,
CC(=O)Nc1cc(C(=O)O)ccc1S(=O)(=O)c1ccc(Cl)cc1,-4.11,
CCOc1cc(N2CCOCC2)c(OCC)cc1NC(=O)COc1cccc(Cl)c1,1.23,
O=C(NNC(=O)C1CCCC1)c1ccc(F)cc1,-0.515,
Cc1cc(C(F)(F)F)nn1-c1nc(-c2ccco2)cc(C(F)(F)F)n1,-6,
CNC[C@H]1Oc2c(NC(=O)C3CCCCC3)cccc2C(=O)N([C@H](C)CO)C[C@@H]1C,-2.79,
C[C@H]1CN([C@@H](C)CO)C(=O)Cc2cc(NC(=O)Cc3ccccc3)ccc2O[C@H]1CN(C)S(=O)(=O)c1cccs1,5.07,
O=C1c2ccccc2C2=Nc3ccccc3SC(c3ccccc3F)C12 (stereo not given),,6.51 µM (active)
Cc1ccc(C2CC(=O)NC(SCC(=O)OCc3ccccc3)=C2C#N)o1 (stereo not given),,20.6 µM (active)
O=C(Nc1nc2c(F)cc(F)cc2s1)C1COc2ccccc2O1 (stereo not given),5,
CC(=O)c1c(C)oc2ccc(NS(=O)(=O)c3ccccc3)cc12,-11.8,
COc1cc(OC)cc(-c2c(-c3ccc(F)cc3)c3cc(-c4ccc5cc[nH]c5c4)ccc3n2C)c1,3.2,
CC(C)(C)OC(=O)N/N=C/c1cn(-c2ccccc2)nc1-c1cccnc1,7.39,
COc1ccc(CC(=O)NCC(=O)N/N=C/c2cc(Br)ccc2OC)cc1,11,
CC(C)(C)OC(=O)C[C@@H]1C/C=C\C[C@@H](CC(=O)N[C@@H](CO)Cc2ccccc2)C(=O)N2CCC[C@H]2COC1=O,3.69,
